The test addresses Genome polyprotein (Dengue virus type 2 (strain 16681-PDK53)) (UniProt P29991). The test can be described thus: Dengue-2 NS5 methyltransferase inhibitors, primary screen, biochemical, confirmation dose response (AID 588689). As to conditions: Dengue-2 NS5 methyltransferase capping enzyme assay, at 25 µM, stronger effect = higher value.
[1] abbreviates: measured here: pilot screen replicate inhibition.

The whole screen tested about 340,000 compounds, of which about 1,000 (0.29%) were called active. Cut-off read from the data, not from the text of the source: inconclusive = inhibition above about 29% without an active follow-up result; inactive = below that. The list is a sample of the results. Results with a measured potency or affinity are listed apart.

Here are results for 92 compounds from PubChem BioAssay AID588689 (Southern Research Specialized Biocontainment Screening …, 2011).

What is called inhibition is the change of the read-out against control, counted positive when it falls. In the case of `O=C(Nc1ccccc1N1CCCCC1)c1cc(S(=O)(=O)N2CCOCC2)ccc1Cl`, the inhibition is -0.73% (inactive). With `C#CC[N+](C)(C)CC#Cc1ccccc1`, the inhibition was -1.48% (inactive).

For `O=C1CC(c2ccccc2)CC(O)=C1C=NCc1ccc(Cl)c(Cl)c1` (centres undefined), the inhibition is 3.34% (inactive). On the same count and under the same terms, the figure for `CC1(C)CC(=O)C(C(N)=NC(=O)c2ccccc2)=C(O)C1` is 0% (inactive); for `CC(=O)c1c(C)[nH]c(C(=O)OCC(=O)N2CCc3ccccc32)c1C` it is -4.77% (inactive); for `CCCCc1cc(=O)oc2cc(OCC(=O)N3CCc4ccccc43)ccc12` it is -4.8% (inactive).

On to `CCc1ccc(N2C(=O)CC(Cn3nc(C)cc3C)C2=O)cc1` (centres undefined), for which the inhibition was -5.48% (inactive). The same measure, in the same setting: the same measure for `CN(C)S(=O)(=O)c1cccc(NC(=O)/C=C/c2ccc(S(=O)(=O)N3CCOCC3)cc2)c1`: -0.74% (inactive); for `CC1=NN(c2cccc(C(=O)O)c2)C(=O)/C1=C\C=C\c1ccco1`: 19.1% (inactive). The same measure, in the same setting: the same measure for `CC1=NN(c2ccc(C(=O)O)cc2)C(=O)/C1=C/c1ccc(-c2ccccc2F)o1`: 51.9% (inactive). On the same count and under the same terms, the same measure for `CCOC(=O)c1ccc(N2N=C(C)/C(=C/C=C/c3ccco3)C2=O)cc1`: 10.2% (inactive); for `COC(=O)c1ccccc1-c1ccc(/C=C2\C(=O)N(c3ccccc3)N=C2c2ccccc2)o1`: 1.6% (inactive); for `O=C(c1ccccc1[N+](=O)[O-])N1CCCC(C(=O)N2CCCCCC2)C1` (centres undefined): 0% (inactive).

Consider `C=CCSc1nnc(NC(=O)c2nc(SCC)ncc2Cl)s1`, for which the inhibition is -6.43% (inactive).

`CCc1ccc(NC(=O)c2nc(S(=O)(=O)Cc3ccccc3)ncc2Cl)cc1`: the inhibition was -51.9% (inactive). On the same count and under the same terms, the figure for `CCCSc1nnc(NC(=O)c2nc(SC)ncc2Cl)s1` is 0% (inactive); for `O=C(Nc1ccc(F)cc1)c1nc(S(=O)(=O)Cc2ccccc2)ncc1Cl` it is -51.9% (inactive). Still for that read-out and setting: the figure for `COc1ccc([N+](=O)[O-])cc1NC(=O)CCN1CCOCC1` is -1.96% (inactive). For the compound `COc1ccc(N(CC(=O)N/N=C/c2ccc(-c3ccc([N+](=O)[O-])cc3)o2)S(=O)(=O)c2ccc(C)cc2)cc1Cl`, the inhibition is -4.14% (inactive). The same measure, in the same setting: the same measure for `O=C(c1ccc(N2C(=O)c3ccccc3C2=O)cc1)N1CCN(S(=O)(=O)c2ccccc2F)CC1`: -0.55% (inactive); for `O=C(CCC(=O)Nc1cccc(Cl)c1)N/N=C/c1cc([N+](=O)[O-])ccc1O`: -2.94% (inactive); for `CN1CCCC(OC(=O)c2ccc(C(C)(C)C)cc2)C1` (centres undefined): -4.27% (inactive).

As for `CCOC(=O)C1C(=O)CC(C)(O)C(C(=O)OCC)C1c1cccc(OC)c1` (centres undefined), the inhibition was -3.38% (inactive). Still for that read-out and setting: the figure for `CCNCc1cc(OCC)c(OCC(=O)NCCc2ccccc2)cc1Cl` is -2.77% (inactive). On the same count and under the same terms, the same measure for `CCCn1c(N)c(C(=O)CSc2nc3ncc(Cl)cc3[nH]2)c(=O)[nH]c1=O`: -2.94% (inactive). Same read-out and setting: the figure for `COc1ccc([C@@H]2CC=C(C(=O)O)[C@H](c3cccc(Cl)c3)N2S(=O)(=O)c2ccc(Cl)cc2)cc1` is 16% (inactive). Consider `Cc1ccc(S(=O)(=O)N2[C@@H](c3cccc(Cl)c3)C(C(=O)O)=CC[C@H]2c2ccc(Cl)cc2)cc1`, for which the inhibition is 20.7% (inactive). With `Cc1ccc(S(=O)(=O)N2[C@@H](c3ccc(Cl)cc3)C(C(=O)O)=CC[C@H]2c2ccc(C(C)C)cc2)cc1`, the inhibition was 25.9% (inactive). The same measure, in the same setting: the same measure for `Cc1ccc(S(=O)(=O)N2[C@@H](c3ccccc3)C(C(=O)O)=CC[C@H]2c2ccc(C(C)C)cc2)cc1`: 21.6% (inactive); for `Cc1ccc(S(=O)(=O)N2[C@@H](c3cccc(Cl)c3)C(C(=O)O)=CC[C@H]2c2cccc(C)c2)cc1`: 20.8% (inactive); for `Cc1ccc(S(=O)(=O)N2[C@@H](c3ccccc3)C(C(=O)O)=CC[C@H]2c2cccc(Cl)c2)cc1`: -2.4% (inactive). As to `Cc1ccc([C@H]2C(C(=O)O)=CC[C@@H](c3cccc(Cl)c3)N2S(=O)(=O)c2ccc(C)cc2)cc1`, the inhibition was 16.6% (inactive). The inhibition under setting [1] worked out at 2.77%.

For `Cc1ccc(S(=O)(=O)N2[C@@H](c3ccc(Cl)cc3)C(C(=O)O)=CC[C@H]2c2cccc(Cl)c2)cc1`, the inhibition was 22.7% (inactive).

As for `O=C(NCCCN1CCCC1=O)c1cccc(N2CCCC2=O)c1`, the inhibition is -1.47% (inactive). Same read-out and setting: the same measure for `CN(C)S(=O)(=O)c1ccc(C(=O)OCC(=O)c2ccc(OC(F)F)cc2OC(F)F)cc1`: 2.08% (inactive); for `CCCN1CCN(C(=O)c2ccc(CS(=O)c3ccc(F)cc3)o2)CC1` (centres undefined): -6.18% (inactive). For the compound `O=S(=O)(NCc1cccc(C(F)(F)F)c1)NCc1ccccc1F`, the inhibition is -7.25% (inactive). For `CCn1c(SCc2nc3ccccc3c(=O)[nH]2)nnc1-c1ccncc1`, the inhibition is 3.13% (inactive). Under setting [1], the inhibition was -0.31%. In the case of `CCCCn1c(N)c(N(CCOC)C(=O)CCc2ccc(OC)cc2)c(=O)[nH]c1=O`, the inhibition was -2.18% (inactive). The same measure, in the same setting: the same measure for `Cc1ccc(Cc2nc(-c3ccncc3)no2)cc1`: -1.78% (inactive). On the same count and under the same terms, the figure for `CN(C)Cc1cc(O)c(CN(C)C)cc1O` is 24.7% (inactive); for `CCN(CC)Cc1cc(C(C)=O)ccc1O` it is -1.36% (inactive). The same measure, in the same setting: the same measure for `Nc1nc(N)c(N=Nc2ccc(C(=O)O)cc2)c(N)n1`: 0.65% (inactive); for `COc1ccc(N=Nc2ccc(N)nc2N)cc1`: 1.3% (inactive). Turning to `COc1cc2cc(CCCOC(=O)c3ccc(Br)cc3)oc(=O)c2cc1OC`, the inhibition was 8.18% (inactive). The same measure, in the same setting: the same measure for `COc1cc(C(CC(=O)Nc2ccc(C)cn2)N2Cc3ccccc3C2=O)cc(OC)c1OC` (centres undefined): -5.88% (inactive); for `Cc1ccc(C(=O)C(C)OC(=O)C2CCN(c3ccc(C(F)(F)F)cn3)CC2)cc1` (centres undefined): -0.72% (inactive); for `CNC(=O)C1CC(=O)N(CCc2ccc(C)cc2)C1` (centres undefined): -3.31% (inactive). The same measure, in the same setting: the figure for `Cc1noc(C(=O)Nc2ccccc2C(F)(F)F)c1Cl` is -9.68% (inactive); for `CC(=O)NN1C(=O)/C(=C\c2ccc(C)cc2)SC1=S` it is -6.43% (inactive); for `COc1ccc(/C=C2/SC(=S)N(NS(=O)(=O)c3ccccc3)C2=O)cc1` it is 21.2% (inactive). The same measure, in the same setting: the same measure for `O=C1/C(=C/c2ccc(O)c(O)c2)SC(=S)N1Nc1ccccc1`: -21.8% (inactive); for `O=C(O)c1ccc(/C=C2\SC(=S)N(NC(=O)c3ccccc3)C2=O)cc1`: 8.49% (inactive); for `COc1ccc(/C=C2/SC(=S)N(n3c(C)ccc3C)C2=O)cc1`: -3.19% (inactive).

As to `O=C(Cc1ccccc1)NN1C(=O)/C(=C/c2ccc(C(=O)O)cc2)SC1=S`, the inhibition is 27% (inactive). On the same count and under the same terms, the figure for `Cc1ccc(S(=O)(=O)NN2C(=O)/C(=C\c3ccc(Cl)cc3)SC2=S)cc1` is -1.66% (inactive). On the same count and under the same terms, the figure for `CCN1CCCC(NC(=O)c2cc([N+](=O)[O-])ccc2OC)C1` (centres undefined) is -5.8% (inactive); for `O=C(CSc1ccccc1)N1CCCC(N2CCN(c3ccc(F)cc3)CC2)C1` (centres undefined) it is 1.77% (inactive). Regarding `Nn1c(Cc2ccccc2F)nnc1SCC(=O)Nc1cccc(S(=O)(=O)NC2=NCCCCC2)c1`, the inhibition was -0.76% (inactive).

With `COc1ccc(CNS(=O)(=O)NCc2ccc(C)cc2)cc1OC`, the inhibition is -10.9% (inactive). For `COCCNC(=O)C1CC2Cn3c(nc4cc5ccccc5cc43)C2N1C` (centres undefined), the inhibition was -1.6% (inactive). Take `C=C(C)C(=O)NNc1ccccc1`: the inhibition was 0% (inactive).

Turning to `O=C(Cc1ccc(Cl)cc1)N/N=C/c1ccncc1`, the inhibition was -1.47% (inactive). On the same count and under the same terms, the figure for `Cc1noc(C)c1COc1ccc(C(=O)OCC(=O)Nc2cccc(S(=O)(=O)N3CCOCC3)c2)cc1` is 0.96% (inactive); for `O=C(O)c1ccccc1/C=N/NC(=O)C1CCCC1` it is -8.46% (inactive).

With `COc1cc(/C=C2/SC(=S)NC2=O)ccc1OS(=O)(=O)c1ccc(C)cc1`, the inhibition was 9.96% (inactive). Same read-out and setting: the figure for `COc1ccc(/C=C2/SC(=O)N(NS(=O)(=O)c3ccccc3)C2=S)cc1OC` is 15.7% (inactive). Same read-out and setting: the figure for `COc1cc(/C=C2\SC(=S)N(CC(=O)O)C2=O)ccc1OS(=O)(=O)c1ccc(C)cc1` is 22.7% (inactive); for `CCOc1ccc(/C=C2\SC(=S)N(Nc3ccccc3)C2=O)cc1OC` it is 8.01% (inactive); for `CCOc1ccc(/C=N/NS(=O)(=O)c2ccc(C)cc2)cc1OC` it is -1.16% (inactive). On the same count and under the same terms, the figure for `COc1ccc(OC)c(/C=C2\SC(=S)N(NS(=O)(=O)c3ccc(C)cc3)C2=O)c1` is 40.5% (inactive).

Consider `O=C1[C@H]2[C@@H](c3ccccc3)N[C@]3(CCCN(Cc4ccc(Cl)cc4)C3=O)[C@H]2C(=O)N1Cc1ccccc1`, for which the inhibition is -4.41% (inactive). Same read-out and setting: the same measure for `CC(=O)C1N=NCC1c1ccccc1` (centres undefined): 0.78% (inactive); for `O=C(CSc1ccc(-c2ccc(F)cc2)nn1)NC1CCCCC1`: -4.13% (inactive); for `COCc1cc(=O)n2[nH]c(C)cc2n1`: -5.47% (inactive). Still for that read-out and setting: the figure for `CC1CCN(S(=O)(=O)c2ccc3[nH]c(=O)[nH]c3c2)CC1` is -10.8% (inactive); for `COc1ccc(C(=O)/C=C/c2ccc(OCc3ccccc3)cc2)cc1CSCC(=O)O` it is 11.7% (inactive).

As for `COc1ccc(C(=O)/C=C/c2ccsc2)cc1CSCC(=O)O`, the inhibition is 6.74% (inactive).

In the case of `COc1ccc(CCC(=O)OCC(=O)c2ccc[nH]2)cc1OC`, the inhibition was 1.46% (inactive). The same measure, in the same setting: the figure for `CSc1nccn1CC(=O)Nc1ccc(F)cc1` is -6.45% (inactive). The same measure, in the same setting: the figure for `CCc1ccccc1NC(=O)NC1CC2CCC(C1)N2Cc1ccco1` (centres undefined) is -3.12% (inactive); for `CCCCCCC(=O)O` it is -2.09% (inactive). Same read-out and setting: the same measure for `CCCC(N)CCCCCC(=O)O` (centres undefined): -9.35% (inactive); for `CCNc1nc(NCC)n2c(SCC(=O)NC34CC5CC(CC(C5)C3)C4)nnc2n1`: -8.01% (inactive). With `O=[N+]([O-])c1ccc(CC(Cl)c2ccccn2)cc1` (centres undefined), the inhibition is 0.78% (inactive). The same measure, in the same setting: the figure for `Cc1nc([N+](=O)[O-])c(Sc2nc3ccccc3n2C)n1Cc1ccccc1` is 11.5% (inactive); for `CCCCn1c(N)c(-c2nc3ccccc3o2)c2c([N+](=O)[O-])nn(CC)c(=O)c21` it is -0.74% (inactive).

`CCCn1nc([N+](=O)[O-])c(C(C#N)c2nc3ccccc3s2)c(Cl)c1=O` (centres undefined): the inhibition was 27.6% (inactive).

With `N#CC(c1ccccn1)c1ncc(C(F)(F)F)cc1Cl` (centres undefined), the inhibition was -2.95% (inactive). Same read-out and setting: the figure for `CCCCn1c(N)c(-c2nc3ccccc3s2)c2c([N+](=O)[O-])nn(CC)c(=O)c21` is -3.23% (inactive); for `Cn1c(C(C#N)C(=O)c2sc3ccccc3c2Cl)nc2ccccc21` (centres undefined) it is -3.45% (inactive).

Take `CCCCCn1c(N)c(-c2nc3ccccc3s2)c2c([N+](=O)[O-])nn(CC)c(=O)c21`: the inhibition is -4.79% (inactive).
